Results: the supplement of paper PMC10849652
Of roughly 8,800 targets only a part is listed; those with a hit were picked by preference. About 0.5% of all pairs of compound and target were hits. Unmarked numbers belong to inactive results.

These targets were tested with Cn1cc(CNCC2CCN(c3ncc(C(=O)NO)cn3)CC2)c2ccccc21 [quisinostat] (assay: log2 fold change, soluble protein after heating vs DMSO (PISA); higher = thermal stabilisation; K562 lysate, 10 uM; active = over 0.2 and 3.5 SD of the protein, either way, in both replicates (recomputed)).
Summary of the method: (§1)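 Quantification was by TMTpro 16plex LC-MS/MS with equalised channel sums, applied to the supernatant after 21,000xg for 90 min. Samples were crude K562 extract at 1 mg/mL protein in PBS pH 7.4 with 1 mM MgCl2, treated with 10 μM compound for 30 min, heated for 3 min across 48°C-58°C, pooled and brought to 0.5% NP-40 at 4°C. Values are log-two fold changes in thermal stability relative to solvent controls, from duplicates.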

Sequence of UniProt Q15059 (Q15059 whole entry, looked up): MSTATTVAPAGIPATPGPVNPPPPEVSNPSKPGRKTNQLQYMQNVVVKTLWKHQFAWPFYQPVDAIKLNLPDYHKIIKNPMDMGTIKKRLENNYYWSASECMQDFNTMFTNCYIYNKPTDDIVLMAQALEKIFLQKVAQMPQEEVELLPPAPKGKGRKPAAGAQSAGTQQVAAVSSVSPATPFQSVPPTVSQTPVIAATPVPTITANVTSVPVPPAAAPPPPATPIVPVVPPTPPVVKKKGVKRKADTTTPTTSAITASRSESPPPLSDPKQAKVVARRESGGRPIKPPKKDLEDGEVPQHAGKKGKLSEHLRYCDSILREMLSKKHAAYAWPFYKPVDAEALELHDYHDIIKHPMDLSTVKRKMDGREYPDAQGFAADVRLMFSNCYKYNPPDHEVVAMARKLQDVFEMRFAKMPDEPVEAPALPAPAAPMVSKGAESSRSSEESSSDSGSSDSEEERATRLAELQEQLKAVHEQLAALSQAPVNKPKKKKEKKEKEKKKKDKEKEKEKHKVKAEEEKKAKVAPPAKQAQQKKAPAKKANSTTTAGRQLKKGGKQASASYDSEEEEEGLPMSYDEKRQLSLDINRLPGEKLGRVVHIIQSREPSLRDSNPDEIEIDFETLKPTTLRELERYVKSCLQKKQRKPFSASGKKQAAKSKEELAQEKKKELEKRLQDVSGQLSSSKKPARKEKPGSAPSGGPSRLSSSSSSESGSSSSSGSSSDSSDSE
Sequence of UniProt Q8N4Q1 (Q8N4Q1 whole entry, looked up): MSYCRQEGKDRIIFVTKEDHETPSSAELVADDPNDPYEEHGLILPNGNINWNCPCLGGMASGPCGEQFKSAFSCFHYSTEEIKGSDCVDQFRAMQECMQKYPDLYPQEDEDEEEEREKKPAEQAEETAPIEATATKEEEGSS
Sequence of UniProt Q9ULG6 (Q9ULG6 whole entry, looked up): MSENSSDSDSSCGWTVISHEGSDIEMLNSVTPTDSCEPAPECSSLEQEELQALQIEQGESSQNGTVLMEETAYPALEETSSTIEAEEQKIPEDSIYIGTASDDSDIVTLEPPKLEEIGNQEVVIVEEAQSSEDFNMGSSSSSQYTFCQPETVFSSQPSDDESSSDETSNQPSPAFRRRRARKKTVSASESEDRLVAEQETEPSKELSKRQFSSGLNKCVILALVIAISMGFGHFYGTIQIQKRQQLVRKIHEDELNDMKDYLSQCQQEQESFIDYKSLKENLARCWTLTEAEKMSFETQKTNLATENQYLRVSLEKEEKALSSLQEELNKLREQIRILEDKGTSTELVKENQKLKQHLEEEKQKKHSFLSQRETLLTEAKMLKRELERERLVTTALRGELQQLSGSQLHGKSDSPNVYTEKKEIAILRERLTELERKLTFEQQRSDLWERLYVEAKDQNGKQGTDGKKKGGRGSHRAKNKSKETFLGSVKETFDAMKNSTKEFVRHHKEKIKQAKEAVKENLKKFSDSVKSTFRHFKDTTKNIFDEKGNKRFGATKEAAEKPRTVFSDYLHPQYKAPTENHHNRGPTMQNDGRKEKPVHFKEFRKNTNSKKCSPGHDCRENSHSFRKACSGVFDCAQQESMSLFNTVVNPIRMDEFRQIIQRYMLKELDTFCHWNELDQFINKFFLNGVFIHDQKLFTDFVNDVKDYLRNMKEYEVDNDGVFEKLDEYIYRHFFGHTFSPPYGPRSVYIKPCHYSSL
Sequence of UniProt P27824 (P27824 whole entry, looked up): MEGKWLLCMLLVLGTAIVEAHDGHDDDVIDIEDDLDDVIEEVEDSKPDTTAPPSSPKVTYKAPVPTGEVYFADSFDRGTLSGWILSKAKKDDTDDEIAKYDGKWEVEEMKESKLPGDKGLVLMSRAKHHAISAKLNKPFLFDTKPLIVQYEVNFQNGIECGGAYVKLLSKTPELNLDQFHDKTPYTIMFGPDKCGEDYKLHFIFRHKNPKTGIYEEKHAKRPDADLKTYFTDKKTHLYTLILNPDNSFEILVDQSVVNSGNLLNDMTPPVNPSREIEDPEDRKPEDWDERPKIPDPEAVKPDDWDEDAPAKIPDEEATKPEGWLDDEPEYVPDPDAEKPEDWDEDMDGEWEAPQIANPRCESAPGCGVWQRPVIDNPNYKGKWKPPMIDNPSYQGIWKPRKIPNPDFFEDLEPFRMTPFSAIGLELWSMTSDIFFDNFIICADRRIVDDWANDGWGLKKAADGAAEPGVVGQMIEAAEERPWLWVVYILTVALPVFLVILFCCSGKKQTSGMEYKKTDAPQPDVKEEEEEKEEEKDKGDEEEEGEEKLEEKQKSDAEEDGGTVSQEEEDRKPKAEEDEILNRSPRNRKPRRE
Sequence of UniProt O75909 (O75909 whole entry, looked up): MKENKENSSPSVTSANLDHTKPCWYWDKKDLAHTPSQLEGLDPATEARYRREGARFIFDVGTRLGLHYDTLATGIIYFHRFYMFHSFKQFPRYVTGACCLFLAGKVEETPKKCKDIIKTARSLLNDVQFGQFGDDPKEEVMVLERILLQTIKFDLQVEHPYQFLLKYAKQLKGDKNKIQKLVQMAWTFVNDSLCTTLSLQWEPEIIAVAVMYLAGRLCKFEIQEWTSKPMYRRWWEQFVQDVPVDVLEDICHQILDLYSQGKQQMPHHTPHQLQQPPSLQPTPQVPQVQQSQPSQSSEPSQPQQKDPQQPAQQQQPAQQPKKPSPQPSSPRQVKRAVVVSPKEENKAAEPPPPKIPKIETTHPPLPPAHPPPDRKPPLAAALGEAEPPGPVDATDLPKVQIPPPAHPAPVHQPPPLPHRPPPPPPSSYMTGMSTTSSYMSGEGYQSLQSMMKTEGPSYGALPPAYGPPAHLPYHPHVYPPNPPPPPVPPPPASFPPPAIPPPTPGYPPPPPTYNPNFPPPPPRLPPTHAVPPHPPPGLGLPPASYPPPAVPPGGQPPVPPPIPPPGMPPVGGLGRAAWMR
Sequence of UniProt O00748 (O00748 whole entry, looked up): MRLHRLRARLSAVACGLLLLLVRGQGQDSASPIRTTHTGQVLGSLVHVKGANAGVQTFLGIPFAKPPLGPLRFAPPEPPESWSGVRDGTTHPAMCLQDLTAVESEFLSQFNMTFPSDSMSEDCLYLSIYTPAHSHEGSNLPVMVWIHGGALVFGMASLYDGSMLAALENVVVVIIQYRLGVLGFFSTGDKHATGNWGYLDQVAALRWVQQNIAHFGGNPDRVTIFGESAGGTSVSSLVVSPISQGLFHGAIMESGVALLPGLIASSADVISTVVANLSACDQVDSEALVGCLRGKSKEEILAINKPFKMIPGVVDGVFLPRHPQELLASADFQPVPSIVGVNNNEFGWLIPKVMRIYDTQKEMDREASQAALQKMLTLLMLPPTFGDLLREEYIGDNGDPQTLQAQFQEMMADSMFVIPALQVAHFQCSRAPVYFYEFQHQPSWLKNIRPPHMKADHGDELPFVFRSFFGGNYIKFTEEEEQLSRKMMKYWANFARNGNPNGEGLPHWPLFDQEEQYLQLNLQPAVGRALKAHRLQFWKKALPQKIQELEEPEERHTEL
Sequence of UniProt P14635 (P14635 whole entry, looked up): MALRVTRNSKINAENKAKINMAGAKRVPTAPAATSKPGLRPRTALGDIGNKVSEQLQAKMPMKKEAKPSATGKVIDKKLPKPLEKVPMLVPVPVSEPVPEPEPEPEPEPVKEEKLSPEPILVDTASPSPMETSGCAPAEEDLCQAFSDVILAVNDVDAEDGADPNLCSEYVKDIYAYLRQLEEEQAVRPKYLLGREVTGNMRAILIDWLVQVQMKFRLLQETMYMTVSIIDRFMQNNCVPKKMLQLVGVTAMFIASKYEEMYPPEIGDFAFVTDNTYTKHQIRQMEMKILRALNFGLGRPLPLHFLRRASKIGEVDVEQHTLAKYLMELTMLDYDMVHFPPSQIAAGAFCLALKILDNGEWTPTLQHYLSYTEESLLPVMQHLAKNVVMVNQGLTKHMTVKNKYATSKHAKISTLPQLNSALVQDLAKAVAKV
Sequence of UniProt P18859 (P18859 whole entry, looked up): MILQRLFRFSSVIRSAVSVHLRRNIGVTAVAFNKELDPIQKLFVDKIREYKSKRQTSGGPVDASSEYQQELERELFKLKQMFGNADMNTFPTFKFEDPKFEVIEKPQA
Sequence of UniProt A6NDU8 (A6NDU8 whole entry, looked up): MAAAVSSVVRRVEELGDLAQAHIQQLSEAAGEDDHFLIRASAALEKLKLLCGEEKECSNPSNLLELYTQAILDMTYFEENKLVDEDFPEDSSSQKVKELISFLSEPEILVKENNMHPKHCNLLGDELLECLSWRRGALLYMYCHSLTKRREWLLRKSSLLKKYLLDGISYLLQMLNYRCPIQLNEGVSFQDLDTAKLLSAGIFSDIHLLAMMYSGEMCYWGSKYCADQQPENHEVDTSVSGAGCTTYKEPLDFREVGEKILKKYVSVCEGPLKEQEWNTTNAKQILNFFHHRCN
Sequence of UniProt P83916 (P83916 whole entry, looked up): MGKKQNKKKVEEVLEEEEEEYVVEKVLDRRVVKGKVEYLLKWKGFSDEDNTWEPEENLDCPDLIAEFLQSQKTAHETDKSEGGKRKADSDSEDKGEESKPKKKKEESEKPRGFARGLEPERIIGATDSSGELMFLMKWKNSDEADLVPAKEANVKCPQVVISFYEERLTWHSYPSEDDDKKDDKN
Sequence of UniProt O95674 (O95674 whole entry, looked up): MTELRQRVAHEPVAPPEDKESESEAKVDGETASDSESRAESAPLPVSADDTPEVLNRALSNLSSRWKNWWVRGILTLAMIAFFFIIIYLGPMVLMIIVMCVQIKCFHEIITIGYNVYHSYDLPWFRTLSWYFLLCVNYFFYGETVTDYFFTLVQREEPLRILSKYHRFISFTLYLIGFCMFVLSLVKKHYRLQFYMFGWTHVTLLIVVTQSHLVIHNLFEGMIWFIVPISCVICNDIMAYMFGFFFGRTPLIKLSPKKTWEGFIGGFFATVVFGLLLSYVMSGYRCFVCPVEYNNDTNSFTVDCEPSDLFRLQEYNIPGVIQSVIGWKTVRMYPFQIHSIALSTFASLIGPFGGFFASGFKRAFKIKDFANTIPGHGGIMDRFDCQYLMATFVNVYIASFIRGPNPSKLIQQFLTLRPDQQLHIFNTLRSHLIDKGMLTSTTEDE
Sequence of UniProt Q8TCD1 (Q8TCD1 whole entry, looked up): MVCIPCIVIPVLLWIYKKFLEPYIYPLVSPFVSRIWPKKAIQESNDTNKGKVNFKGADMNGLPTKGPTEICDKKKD

Row | Target | log2 fold change
1 | BLOC1S6 (UniProt Q9UL45) | 0.042
2 | BAG4 (UniProt O95429) | 0.019
3 | CCNC (UniProt P24863) | 0
4 | CALM2 (UniProt P0DP24) | -0.178
5 | CEP76 (UniProt Q8TAP6) | -0.241 (active)
6 | CDS2 (UniProt O95674) | -0.045
7 | CCAR2 (UniProt Q8N163) | -0.033
8 | CDKN2AIP (UniProt Q9NXV6) | -0.031
9 | BRD3 (UniProt Q15059) | 0.013
10 | CEP120 (UniProt Q8N960) | -0.067
11 | C18orf25 (UniProt Q96B23) | -0.007
12 | CDAN1 (UniProt Q8IWY9) | -0.09
13 | ATAD1 (UniProt Q8NBU5) | -0.072
14 | CCT6A (UniProt P40227) | 0.037
15 | C5orf51 (UniProt A6NDU8) | -0.066
16 | CHCHD4 isoform 2 (UniProt Q8N4Q1) | -0.156
17 | CCPG1 isoform 5 (UniProt Q9ULG6) | -0.021
18 | CD63 (UniProt P08962) | -0.08
19 | CES2 isoform 4 (UniProt O00748) | -0.042
20 | CFDP1 (UniProt Q9UEE9) | -0.102

Row | Target | log2 fold change
21 | AURKAIP1 (UniProt Q9NWT8) | -0.02
22 | CCDC186 (UniProt Q7Z3E2) | -0.03
23 | ATP13A1 (UniProt Q9HD20) | 0.001
24 | ATXN2 (UniProt Q99700) | -0.065
25 | CHCHD2 (UniProt Q9Y6H1) | -0.049
26 | CDC40 (UniProt O60508) | -0.138
27 | CCNK isoform 4 (UniProt O75909) | 0.009
28 | C18orf32 (UniProt Q8TCD1) | 0.027
29 | CHAF1A (UniProt Q13111) | -0.053
30 | CAMK2G isoform 8 (UniProt Q13555) | -0.125
31 | CBX1 (UniProt P83916) | -0.004
32 | ATP5PF isoform 2 (UniProt P18859) | 0.11
33 | CCNB1 (UniProt P14635) | 0.035
34 | BCL2L12 (UniProt Q9HB09) | 0.022
35 | ATP11A (UniProt P98196) | 0.002
36 | CAMK1 (UniProt Q14012) | -0.12
37 | CAMLG (UniProt P49069) | 0.01
38 | CHAC2 (UniProt Q8WUX2) | -0.066
39 | CANX isoform 2 (UniProt P27824) | -0.029
40 | BRD2 isoform 2 (UniProt P25440) | -0.028

Each target was assayed with Cn1cncc1[C@@](N)(c1ccc(Cl)cc1)c1ccc2c(c1)c(-c1cccc(Cl)c1)cc(=O)n2C [tipifarnib] in the same assay as above.
Summary of the method: as §1

Row | Target | log2 fold change
41 | BLOC1S6 (UniProt Q9UL45) | -0.063
42 | BAG4 (UniProt O95429) | -0.011
43 | CCNC (UniProt P24863) | -0.049
44 | CALM2 (UniProt P0DP24) | 0.016
45 | CEP76 (UniProt Q8TAP6) | 0.006
46 | CDS2 (UniProt O95674) | 0.093
47 | CCAR2 (UniProt Q8N163) | -0.013
48 | CDKN2AIP (UniProt Q9NXV6) | 0.005
49 | BRD3 (UniProt Q15059) | 0.013
50 | CEP120 (UniProt Q8N960) | 0.16
51 | C18orf25 (UniProt Q96B23) | 0.003
52 | CDAN1 (UniProt Q8IWY9) | -0.026
53 | ATAD1 (UniProt Q8NBU5) | -0.072
54 | CCT6A (UniProt P40227) | 0.014
55 | C5orf51 (UniProt A6NDU8) | 0.026
56 | CHCHD4 isoform 2 (UniProt Q8N4Q1) | 0.018
57 | CCPG1 isoform 5 (UniProt Q9ULG6) | -0.033
58 | CD63 (UniProt P08962) | 0.126
59 | CES2 isoform 4 (UniProt O00748) | 0.05
60 | CFDP1 (UniProt Q9UEE9) | 0.013

Row | Target | log2 fold change
61 | AURKAIP1 (UniProt Q9NWT8) | -0.041
62 | CCDC186 (UniProt Q7Z3E2) | -0.01
63 | ATP13A1 (UniProt Q9HD20) | -0.109
64 | ATXN2 (UniProt Q99700) | 0.014
65 | CHCHD2 (UniProt Q9Y6H1) | 0.058
66 | CDC40 (UniProt O60508) | 0.046
67 | CCNK isoform 4 (UniProt O75909) | -0.004
68 | C18orf32 (UniProt Q8TCD1) | 0.093
69 | CHAF1A (UniProt Q13111) | 0.019
70 | CAMK2G isoform 8 (UniProt Q13555) | -0.005
71 | CBX1 (UniProt P83916) | -0.008
72 | ATP5PF isoform 2 (UniProt P18859) | 0.066
73 | CCNB1 (UniProt P14635) | -0.005
74 | BCL2L12 (UniProt Q9HB09) | 0.075
75 | ATP11A (UniProt P98196) | 0.019
76 | CAMK1 (UniProt Q14012) | -0.071
77 | CAMLG (UniProt P49069) | -0.084
78 | CHAC2 (UniProt Q8WUX2) | 0.041
79 | CANX isoform 2 (UniProt P27824) | -0.064
80 | BRD2 isoform 2 (UniProt P25440) | -0.035
